From PubChem BioAssay (EPA / NIEHS) come the findings set out here.

The structures appear in SMILES notation. Records with an inconclusive call do not appear. Calls of active or inactive are those of the source. Rule for the calls: active = hit-call score of the fitted dose curve at least 0.9, where 1 is the maximum; inconclusive = response in the unintended direction; inactive = score below 0.9.

Usually AC50 stands for the concentration at which the activity in the assay is half-maximal.

This assay in a line: CCTE_Deisenroth_AIME_384WELL_CTox_Active: Cytotoxicity Assessment (CTOX) in CCTE's 384-well Estrogen Receptor Transactivation Assay with AIME metabolic competence (metabolism positive), Deisenroth Lab (AID 2284037).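 Note: chemicals first conditioned 2 h by alginate-bound induced rat liver S9 before cells; activity means signal loss indicating cell death.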 Here is the method: CCTE_Deisenroth_AIME_384WELL (AIME metabolism assay) is a cell-based, single-readout assay that uses VM7Luc4E2, a human mammary gland/breast cell line, with measurements taken at 24 hour after chemical dosing in a 384-well plate.CCTE_Deisenroth_AIME_384WELL_CTox_Active is one of four assay components measured or calculated from the CCTE_Deisenroth_AIME_384WELL assay. It is designed to make measurements of a protease substrate, a type of viability indicator, as detected with substrate cleavage to a fluorescent probe in living cells.CCTE_Deisenroth_AIME_384WELL_CTox_Active is a component of the CCTE_Deisenroth_AIME_384WELL assay that measures the effect of retroftting the VM7Luc ERTA assay with the Alginate Immobolization of Metabolic Enzymes (AIME) metabolism method. AIME is optimized to impart phase I hepatic metabolism using phenobarbital/beta-naphthoflavone induced hepatic S9 from male Sprague Dawley rats. Parent chemicals are incubated for 2 hours in the AIME assay prior to transfer to the VM7Luc ERTA assay plate. […] This endpoint evaluates cytotoxicity in metabolism positive mode. Using a type of flourescent probe in VM7Luc cells, loss-of-signal activity can be used to understand loss of viability. This assay endpoint, CCTE_Deisenroth_AIME_384WELL_CTox_Active, was analyzed with bidirectional fitting in the ERTA assay.
The AIME procedure consists of a preparative "pre-stamping" step using a barium chloride/poly-L-lysine (PLL) solution followed by "stamping" the lid in alginate-hepatic S9 (metabolism positive) or alginate-water (metabolism negative) to form microspheres. Once stamping is completed, the AIME lids are placed in duplicate microplates (metabolism positive or negative) containing chemical solutions and incubated for two hours to facilitate metabolic reactions. The conditioned medium, containing parent chemical or metabolites, is then transferred to the cell-based VM7Luc Estrogen Receptor Transactivation Assay (ERTA) for 24 hours. A typical experimental design tests a 10-point concentration series (0.002 - 200 uM) for 8 compounds (96-well format) (Deisenroth 2020) or 32 compounds (384-well format) (Hopperstad 2022) in single technical replicate. AIME assay controls include trans-stilbene (bioactivated control) and ethylparaben (bioinactivated control). ERTA assay plate controls include 17-beta estradiol (positive control) and DMSO (solvent control). Experiments typically comprise a minimum of four experimental replicates (n=4).
For the compound `CCCCCOC(=O)CCC`, the call was inactive. Same read-out and setting: for `NCCCCCCN` the value was “inactive”; for `CC(C)=CCCC(C)CC=O` (centres undefined), “inactive”; for `NCCCN1CCOCC1`, “inactive”. Same read-out and setting: with `O=C(O)Cc1cccc2ccccc12` the entry was “inactive”. On the same count and under the same terms, for `CCCC1CCC(=O)O1` (centres undefined) the value was “inactive”. `NCCNCCN`: the outcome was inactive. On to `CC1(C)[C@@H]2CC[C@@]1(C)[C@H](O)C2`, for which the outcome was inactive. The same measure, in the same setting: for `OCCOCCOCCOCCO` the value was “inactive”; for `CN(C)CCCN`, “inactive”.

`CCCCCCCCCCCCCOS(=O)(=O)O`: the AC50 is 156 µM (active). As to `CCCCCCCCCCCCCC(=O)O`, the outcome was inactive.

In the case of `CC1(C)C(=O)N(Br)C(=O)N1Cl`, the call was inactive. The same measure, in the same setting: for `CC(=O)OCCOC(C)=O` the value was “inactive”; for `O=C(Cl)c1cccc(C(=O)Cl)c1`, “inactive”; for `O=C[C@@H](O)[C@H](O)[C@H](O)CO`, “inactive”. The same measure, in the same setting: for `OC1OC[C@@H](O)[C@H](O)[C@H]1O` (some centres undefined) the value was “inactive”; for `O=C(O)c1ccc([N+](=O)[O-])cc1`, “inactive”; for `Cc1ccc(O)c(C(C)(C)C)c1`, “inactive”.
